A selection: hits, their analogues and other compounds. The true share with any hit is near 12%.
Cycloheximide cs: Cycloheximide Counterscreen for Small Molecule Inhibitors of Shiga Toxin; cell reporter, cycloheximide protein synthesis inhibition counterscreen; max response, %; 300,000 compounds, 12% hits; in the data active = max response mostly above about 13%, no sharp cut-off; inactive = mostly below about 14%; also: read at 38.3 µM for the half of the compounds with a filed dose; 0% is about no effect
Lassa entry inh: qHTS for Inhibitors of binding or entry into cells for Lassa Virus; Potency, µM (doses to about 37.9 µM), for the others: top-dose activity change, negative = inhibition, most hits filed as inhibitors; AID 540256, 2011; 300,000 compounds, 1.2% hits; Lassa virus pseudotype entry inhibition, cell reporter; calls by dose curve; tested in HEK293 cells; also: potency is read from the fitted curve at half-maximal effect; % is scaled to controls: 0 for no effect and ±100 for the full control effect; nearly all actives have a fitted effect of over 50% in size
Shiga toxin inh: A qHTS for Small Molecule Inhibitors of Shiga Toxin | 290,000 compounds, 9.2% hits | inhibition, % at 38.7 µM | Vero cells, Shiga toxin protein synthesis inhibition reporter; in the data active = inhibition mostly above about 28%, no sharp cut-off; inactive = mostly below about 43%; also: 0% is about no effect
Marburg entry inh: qHTS for inhibitors of binding or entry into cells for Marburg Virus; 300,000 compounds, 1.8% hits; Potency, µM (titrated, usually from 37.8 µM), for the others: at the highest dose activity change, negative = inhibition, hits mostly inhibitors; Marburg virus pseudotyped entry inhibition, cell reporter; calls by dose curve; tested in HEK293 cells; also: potency is read from the fitted curve at half-maximal effect; % is scaled to controls: 0 for no effect and ±100 for the full control effect
Starred values were filed as active, the others as inactive; ? = inconclusive; . = no result shown; ! = not active in a repeat; [ ] = another dose, or the depositor's remark.

SMILES | Cycloheximide cs | Lassa entry inh | Shiga toxin inh | Marburg entry inh
COc1ccc(NC(=O)CSc2nc(N)c3cc4c(nc3n2)CCCC4)c(OC)c1 | -3 | -13% | -10 | -16%
CCOC(=O)C1CCN(S(=O)(=O)c2ccc3[nH]c4c(c3c2)CCCC4)CC1 | 8 | ? | 4 | 16%[46.1 µM]
CN(CCCC1CCCC1)C(=O)c1cc(COc2ccc(F)cc2F)on1 | 22* | ? | 58* | -2%
O=C(N=C1N=C2C=CC=CN2Cc2ccccc21)c1ccc(S(=O)(=O)N2CCOCC2)cc1 | 33* | . | 154* | .
CCOc1ccc(C(=O)Nc2ccc(Cl)c(-c3nc4cc(C)cc(C)c4o3)c2)cc1 | . | -16%[46.1 µM] | . | 9%[46.1 µM]
Cc1ccc(/C=N/Nc2cc(C)nc(N3CCOCC3)n2)cc1 | -2 | 14% | 12 | ?
COc1cc(/C=N/NC(=O)c2ccncc2)ccc1OCC(=O)Nc1cccc([N+](=O)[O-])c1 | 1 | 0%[46.1 µM] | -6 | 7%[46.1 µM]
CCOc1ccccc1-c1ccc(C(=O)NCc2ccccc2)o1 | 10 | 7.3µM* | 13 | 7%
c1coc(-c2nnc3sc(Cc4cccs4)nn23)c1 | 12 | -8% | 30 | 13%
Cc1ccc(C(C(=O)Nc2ccc3c(c2)OCO3)N(C)C(=O)Cc2c[nH]c3ccccc23)cc1 (configuration not stated) | -2 | ? | 4 | 10µM*
COc1ccc(Cl)cc1NC(=O)CSc1nnc(Cc2ccc(C)cc2)c(=O)[nH]1 | . | -7%[46.1 µM] | . | -6%
CCNC(=S)N1CCN(CC)CC1 | -2 | 4% | -9 | -1%[46.1 µM]
Cc1cc(C)c(O)c(CN(C)Cc2cc(Cl)cc(Cl)c2O)c1 | . | ? | . | 3.2µM*
O=C(O)CCCN=Cc1c(O)c2ccccc2oc1=O | -1 | -28%[46.1 µM] | -9 | -23%[46.1 µM]
Cc1nc(/N=C(\N)Nc2ccccc2)nc2ccccc12 | 16* | . | 43 | 0%
COc1ccc(CNC(=O)c2cc3ccccc3o2)cc1OC | 9 | ? | . | 2%[46.1 µM]
CCOC(=O)c1nc(NCc2ccccc2F)c2ccccc2n1 | 2 | -21% | -3 | -12%[46.1 µM]
O=C(CCSc1ccc(Cl)cc1)c1cccs1 | 12* | -8% | 24 | -25%
O=C(NCCOC(=O)c1c(F)cccc1Cl)c1c(F)cccc1Cl | -5 | ? | -13 | ?
CSc1nc2nccc(-c3ccc(Oc4ccccc4)cc3)n2n1 | 2 | 16µM* | -11 | ?
Cc1ccc(CNc2nc(-c3cccnc3)nc3ccccc23)cc1 | 8 | ? | -2 | ?
O=C(CNC(=O)c1ccco1)N/N=C/c1cc(Br)ccc1O | -1 | . | -13 | 2µM*
CCCNC(=O)CSCc1nc(-c2ccc(SC)cc2)oc1C | 26* | -19%[46.1 µM] | 35 | -14%[46.1 µM]
Cc1cc2c(s1)c1cnn(Cc3ccc(Cl)cc3)c(=O)c1n2C | -10 | . | -12 | .
COc1ccc(NC(=O)Cn2c(=O)n(CCc3ccccc3)c(=O)c3c4c(sc32)CCCC4)cc1 | . | -15%[46.1 µM] | . | 7%[46.1 µM]
SMILES | Cycloheximide cs | Lassa entry inh | Shiga toxin inh | Marburg entry inh
CC(=O)Nc1cnc(NC(=O)c2cccc(F)c2)cc1C | 50* | -2% | 55* | -27%[46.1 µM]
CCC(C)NC(=O)c1sc2nc(C)c(C(=O)Nc3ccc(C)cc3C)c(-c3ccccc3Cl)c2c1N (configuration not stated) | . | 6%[46.1 µM] | . | ?
C[C@H](O)c1n(C)c(Cl)c[n+]1C | . | . | . | 9%
O=C(COC(=O)c1ccccc1)Nc1ccc(Cl)cn1 | 15 | ? | 66 | -1%[46.1 µM]
COCCN(CCOC)S(=O)(=O)c1ccc(C(=O)Nc2sc3c(c2C(N)=O)CCCCC3)cc1 | 33* | 12% | 63* | ?
COC(=O)c1ccc2[nH]c(C(C)(C)O)c(C)c2c1 | 23* | . | 40* | .
COc1ccc(/C=N/Nc2ccccn2)c(OC)c1OC | 40* | ? | 74* | ?
CCCc1nn(C)c(C(=O)Nc2ccc3ccccc3c2)c1Cl | 49* | 11% | 54* | ?
Cc1c(Nc2nc(-c3ccccc3)cs2)c(=O)n(-c2ccccc2)n1C | 12 | 14% | 27 | ?
CCOC(=O)C1=C(C)N=c2s/c(=C\c3ccc(OCC(=O)O)cc3)c(=O)n2C1c1ccccc1 (configuration not stated) | -1 | 8% | -1 | -11%
CC(NC(=O)c1cc2ccccc2oc1=O)c1ccccc1 (configuration not stated) | 20* | -10%[46.1 µM] | 47* | ?
NC(=O)c1ccc(NC(=O)c2cnc3ccccc3n2)cc1 | 37* | . | 80* | .
C/C(=N\NC(=O)c1cccnc1)c1c(O)cc(C)oc1=O | 21* | -2% | 34* | 9%
Cc1ccc(S(=O)(=O)c2ccc([N+](=O)[O-])o2)cc1 | . | ? | . | 7.9µM*
